Measured values taken from PubChem BioAssay (Tox21).
A number with no mark means an inactive call. The source made the active and inactive calls. The call rests on the fitted dose curve; in most records, active means well fitted curve in the direction sought with a large enough effect in the repeat runs; inconclusive means weak or mixed curves; inactive means flat fitted curve, though single readings scatter.

experiment: qHTS assay to test for compound auto fluorescence at 460 nm (blue) in HEK293 cells (AID 720678); conditions: blue autofluorescence 405/460 nm; series mostly up to 91.3 µM; fluorescence, % of triamterene: at the top concentration
Procedure, shortened: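 After cell attachment (4-5 hr, 37C), compounds were pinned onto HEK293 monolayers in 10% dialyzed FBS medium. The blue channel (405/460 nm) was read following overnight culture. Equivalency was calculated against triamterene.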
On the % scale 0 is the no-effect control and ±100 the full control effect.

| Compound | fluorescence, % of triamterene | Potency |
| --- | --- | --- |
| CN(C)CC[C@@H](c1ccc(Br)cc1)c1ccccn1 | 0.0988% [at 46 µM] |  |
| O=C(O)/C=C/c1cnc[nH]1 | -0.0621% |  |
| Cc1occc1S | 0.264% |  |
| CC(C)CCCCCCOC(=O)c1ccc(C(=O)OCCCCCCC(C)C)c(C(=O)OCCCCCCC(C)C)c1 | 0.0402% |  |
| O=c1[nH]cnc2ccccc12 | -0.189% [at 95.7 µM] |  |
| CCN(CC)CCOc1ccc2c(c1)C(=O)c1cc(OCCN(CC)CC)ccc1-2 | -0.225% [at 46 µM] |  |
| CC(=O)OCCc1ccccc1 | -0.0867% |  |
| O=C(O)COC(=O)Cc1ccccc1Nc1c(Cl)cccc1Cl | 0.0454% [at 18.6 µM] |  |
| CCCCCCCCCCCCC(=O)O | 0.0385% |  |
| Oc1ccc(Cc2ccccc2)cc1 | -0.383% |  |
| NC1CCN(c2nc3c(cc2F)c(=O)c(C(=O)O)cn3-c2ccc(F)cc2F)C1 (stereo not drawn) | 0.188% [at 46 µM] |  |
| CC(C)c1ccc2c(C(C)C)cc(C(C)C)c(S(=O)(=O)O)c2c1 | 0.0489% [at 95.7 µM] |  |
| CCN1CCC[C@H]1CNC(=O)c1c(OC)ccc(Br)c1OC | 0.0028% [at 46 µM] |  |
| O=CNc1ccccc1 | -0.082% |  |
| Cc1cccc(Oc2ccccc2)c1 | 0.0078% |  |
| O=C(O)[C@@H]1[C@H]2C[C@H]3c4[nH]c5ccccc5c4CCN3C[C@@H]2CC[C@@H]1O | 4.22% [at 18.6 µM] |  |
| O=C(O)Cc1cc(I)c(Oc2ccc(O)c(I)c2)c(I)c1 |  | inactive |
| O=c1c2ccccc2nnn1CCl | -0.0049% |  |
| O=C(NN1CCCC1)NS(=O)(=O)c1ccc(Cl)cc1 | 0.0977% [at 46 µM] |  |

| Compound | fluorescence, % of triamterene | Potency |
| --- | --- | --- |
| C[C@@H](C1=C(CCN(C)C)Cc2ccccc21)c1ccccn1 | 0.243% [at 46 µM] |  |
| CC(=O)N(O)CCCCCNC(=O)CCC(=O)N(O)CCCCCNC(=O)CCC(=O)N(O)CCCCCN | -0.0021% [at 18.6 µM] |  |
| CCN(CC)CCOC(=O)C1(c2ccccc2)CCCC1 | -0.0628% [at 46 µM] |  |
| CC(C)(C)c1ccc(OCC2CO2)cc1 (stereo not drawn) | -0.24% [at 95.7 µM] |  |
| COc1cc(C(C)(C)C)c(O)c(C(C)(C)C)c1 | 0.0259% |  |
| Cc1ccccn1 |  | inactive |
| CCOc1ccc(NC(=O)CC(C)=O)cc1 | 0.0614% |  |
| CC(=O)/C=C/C1C(C)=CCCC1(C)C (stereo not drawn) | -0.171% |  |
| CCCCOC(=O)/C=C\C(=O)OCCCC | -0.0844% [at 95.7 µM] |  |
| N#CCCNCCC#N | -0.0838% [at 95.7 µM] |  |
| CCCOc1ccc2nc(NC(=O)OC)[nH]c2c1 | -0.0976% [at 46 µM] |  |
| O=C1c2cccc(O)c2C(=O)c2c(O)cc(CO)cc21 | -0.156% |  |
| CCOC(=O)C1=NN(c2ccccc2)C(=O)C1 | -0.0184% |  |
| CC(=O)SCc1ccco1 | 0.137% |  |
| Cc1ccccc1N=Nc1ccc(N=Nc2c(O)ccc3ccccc23)c(C)c1 | 0.0867% [at 46 µM] |  |
| CN(C(=O)CCCOc1ccc2[nH]c(=O)ccc2c1)C1CCCCC1 | 0.0368% [at 46 µM] |  |
| CCN(CC)C(C)CN1c2ccccc2Sc2ccccc21 (stereo not drawn) | -0.0331% [at 18.6 µM] |  |
| Cc1ccc(C(=O)C(C)CN2CCCCC2)cc1 (stereo not drawn) |  | inactive |
| O=C(O)Cn1c(C(=O)Nc2nc(-c3ccccc3Cl)cs2)cc2ccccc21 | 0.053% [at 46 µM] |  |
